According to PubChem BioAssay:
Calls of active or inactive are those of the source. Unless noted, the rule behind the calls is not given here.

How the values were obtained:
[1] = test system: XIP peptide (Xip251-270) binding; assay: XIP fragment 251-270 binding compounds – biochemical, small-molecule microarray, fluorescence 635/667 nm, 0.1 µg/mL protein, primary screen (AID 1182); conditions: fluorescent protein binding, 635 nm, higher = more signal, called active from +8 up or from −8 down
XIP peptide (Xip251-270) = assay: compounds binding XIP fragment 251-270 – biochemical, small-molecule microarray, fluorescence 635/667 nm, 0.5 µg/mL protein, primary screen (AID 1183); conditions: fluorescence 635 nm, higher = more signal
[2] = blood-stage malaria parasite viability loss – strain 3D7, DAPI fluorescence, 100 nL, primary screen (AID 1184);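 note: parasites grown inside human red blood cells in medium with human serum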; conditions: P. falciparum 3D7 growth, 3 d, higher = more signal
[3] = target: Homeobox protein Hox-A13 (Mus musculus) (UniProt Q62424); assay: disruptors of Hoxa13 oligonucleotide interaction – biochemical, fluorescence polarization, labeled oligonucleotide, primary screen (AID 1185); conditions: Hoxa13:DNA binding, 15 min, higher = more signal, called active from +8 up or from −8 down
[4] = blockers of DNA damage checkpoint Chk1 activation – imaging, HeLa, hydroxyurea, phospho-Chk1 antibody, percent positive cells, primary screen (AID 1186); conditions: hydroxyurea-induced phospho-Chk1 immunofluorescence imaging, higher = more signal
[5] = blockers of DNA damage checkpoint Chk1 activation – imaging, HeLa, hydroxyurea, phospho-Chk1 nuclear intensity, primary screen (AID 1187); conditions: hydroxyurea-induced phospho-Chk1 immunofluorescence imaging, higher = more signal

Sequence of Homeobox protein Hox-A13 (Mus musculus) (Q62424 whole entry, looked up): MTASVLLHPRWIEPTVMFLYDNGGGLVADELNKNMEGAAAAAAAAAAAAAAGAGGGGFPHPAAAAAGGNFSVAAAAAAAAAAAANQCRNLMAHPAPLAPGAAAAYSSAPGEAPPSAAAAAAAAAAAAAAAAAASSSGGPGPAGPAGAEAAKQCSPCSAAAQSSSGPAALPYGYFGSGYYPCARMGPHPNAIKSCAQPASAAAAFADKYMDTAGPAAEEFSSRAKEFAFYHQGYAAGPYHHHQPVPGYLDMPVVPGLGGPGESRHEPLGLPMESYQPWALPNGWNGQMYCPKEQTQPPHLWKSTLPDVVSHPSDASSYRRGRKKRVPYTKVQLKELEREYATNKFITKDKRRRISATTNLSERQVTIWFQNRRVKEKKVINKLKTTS

SMILES | composite z-score [1] | composite z-score (XIP peptide (Xip251-270)) | z-score [2] | z-score [3] | z-score [4] | z-score [5]
COCCCNC(=O)[C@@]1(Cc2ccccc2)N=C(c2ccc(OCCCO)cc2)O[C@H]1c1ccccc1 | 0.111 (inactive) | 0.752 | -2 | -5.35 (inactive) | 0.129 (inactive) | 0.221 (inactive)
COc1ccc(NN2C(C(O)c3ccc([N+](=O)[O-])cc3)C=CC3C(=O)N(C4CCCCC4)C(=O)C32)cc1 (configuration not stated) | -0.025 (inactive) | -0.0788 | -0.0215 | -3.73 (inactive) | -0.414 (inactive) | -0.331 (inactive)
C=CCC(OC(C)=O)[C@@H]1[C@@H](N(Cc2ccc(-c3cccc(C(F)(F)F)c3)o2)C(=O)c2ccc(-c3ccccc3)cc2)c2cc(OCCCO)ccc2N1C(=O)c1ccc(-c2ccccc2)cc1 (some centres not stated) | -0.462 (inactive) | -1.09 | -0.29 | -0.737 (inactive) | 0.216 (inactive) | 0.187 (inactive)
O=C1OCC=C[C@H]2OC34C=CCN(c5ccc6ccccc6c5)C(=O)[C@H]3N(CCCCCCO)C(=O)[C@@H]4[C@@H]12 (some centres not stated) | 0.458 (inactive) | 0.2 | -0.341 | -5.38 (inactive) | -0.261 (inactive) | -0.572 (inactive)
CCCCC(=C=CC[C@@H](O)c1ccccc1OCCO)CCO | -0.247 (inactive) | 0.357 | -1.6 | -3.19 (inactive) | 0.525 (inactive) | 0.585 (inactive)
CCCCN1CC=CC23O[C@@H]4/C=C\CCC(C)OC(=O)C4[C@H]2C(=O)N(CCCCCO)[C@@H]3C1=O (some centres not stated) | -0.725 (inactive) | 0.552 | -0.232 | -4.53 (inactive) | -0.795 (inactive) | -0.518 (inactive)
CCOc1cc(C(O)C2C=CC3C(=O)N(c4ccccc4)C(=O)C3N2Nc2ccccc2)ccc1O (configuration not stated) | 0.497 (inactive) | 0.221 | -0.033 | -4.03 (inactive) | -0.516 (inactive) | -0.835 (inactive)
C=CCNC(=O)[C@@H]1[C@H]2C(=O)O[C@H](c3ccccc3)[C@H](c3ccccc3)N2[C@H](c2ccccc2OCCO)[C@@]12C(=O)N(C(=O)OCCOC)c1ccc(C#CCNC(N)=O)cc12 | 0.347 (inactive) | 0.66 | -0.531 | -1.84 (inactive) | -0.189 (inactive) | -0.159 (inactive)
C=CCOC(=O)[C@@H]1[C@H]2C(=O)O[C@H](c3ccccc3)[C@H](c3ccccc3)N2[C@H](c2ccc(OCCOC(=O)[C@@H]3C[C@@H]4C(=O)N5CCC[C@H]5C(=O)N4[C@@H]3c3ccc(O)cc3)cc2)[C@@]12C(=O)Nc1ccc(I)cc12 | 0.393 (inactive) | 0.533 | -1.85 | 1.38 (inactive) | -0.946 (inactive) | -0.3 (inactive)
O=C(NCc1ccc(F)cc1)[C@H]1C[C@H]2C(=O)N[C@@H](Cc3ccccc3)C(=O)N2[C@H]1c1ccc(O)cc1 | 0.114 (inactive) | 0.832 | -0.237 | -1.6 (inactive) | -0.762 (inactive) | -0.352 (inactive)
CC[C@@H]1C=C(C(=O)O)[C@H](c2ccco2)N1S(=O)(=O)c1ccc(C)cc1 | 3.88 (inactive) | -0.265 | -0.761 | -4.78 (inactive) | 0.186 (inactive) | 0.162 (inactive)
CCOC(=O)[C@H]1CC=C2CC1C(=O)N1CCC[C@@H]1[C@@H]2O[Si](C)(C)C(C)(C)C (some centres not stated) | -0.473 (inactive) | -0.216 | -0.575 | -5.97 (inactive) | -0.696 (inactive) | -0.559 (inactive)
CCCN1C(=O)[C@]2(CCS(=O)(=O)c3ccccc3)N=C(c3ccc(OCCCO)cc3)O[C@@H]2c2ccccc21 | -0.0893 (inactive) | 0.11 | -2.6 | -5.36 (inactive) | -0.701 (inactive) | -0.918 (inactive)
COCCOC(=O)N1C(=O)[C@@]2(c3cc(C#CC4=CCCCC4)ccc31)[C@H](c1ccc(O)cc1)N1[C@H](c3ccccc3)[C@H](c3ccccc3)OC(=O)[C@H]1[C@@H]2C(N)=O | 0.181 (inactive) | 0.751 | -0.0117 | -1.22 (inactive) | 0.0809 (inactive) | 0.185 (inactive)
COC(=O)[C@@]1(Cc2ccc(F)cc2)[C@@H]2[C@@H](CC(=O)[C@H]2CC(=O)C(=O)N(C)C)CN1C(=O)c1ccccc1 | 0.502 (inactive) | 0.588 | -1.11 | -3.94 (inactive) | 0.0598 (inactive) | 0.186 (inactive)
C=CC[C@@]1(C(N)=O)N=C(c2ccc(OCCCO)cc2)O[C@@H]1c1ccccc1CN=[N+]=[N-] | 1.06 (inactive) | 0.843 | -1.7 | -3.93 (inactive) | 0.586 (inactive) | 1.16 (inactive)
COc1ccc(C(O)C2C=CC3C(=O)N(C)C(=O)C3N2N2CCCCC2)c2ccccc12 (configuration not stated) | 0.591 (inactive) | 0.637 | -0.179 | -4.89 (inactive) | 0.294 (inactive) | 0.312 (inactive)
